# AmpC inh no detg: qHTS Inhibitors of AmpC Beta-Lactamase (assay without detergent) | P00811 | Potency, µM (titrated, usually from 57.1 µM), for the others: at the highest dose activity change, negative = inhibition, most hits filed as inhibitors | hit rate 0.52% among 330,000 | AmpC nitrocefin hydrolysis, absorbance 480 nm, 0.0001% Triton | AID 485341, 2010;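 further: plate controls were no compound for no effect and no enzyme for full effect; nearly all actives have a fitted effect of over 20% in size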
# Target sequence (P00811 whole entry, looked up): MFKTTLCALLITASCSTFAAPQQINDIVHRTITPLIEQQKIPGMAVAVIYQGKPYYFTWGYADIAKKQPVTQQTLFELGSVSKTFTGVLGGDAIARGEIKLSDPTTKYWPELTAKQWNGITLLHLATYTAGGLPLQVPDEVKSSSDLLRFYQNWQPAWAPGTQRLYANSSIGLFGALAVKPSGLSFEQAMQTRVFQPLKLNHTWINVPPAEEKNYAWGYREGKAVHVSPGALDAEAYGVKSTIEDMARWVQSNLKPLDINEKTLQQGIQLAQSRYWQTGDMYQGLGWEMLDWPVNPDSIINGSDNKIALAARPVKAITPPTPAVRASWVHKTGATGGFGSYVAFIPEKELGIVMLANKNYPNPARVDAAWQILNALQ
#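 20 mM phosphate pH 7.0 + 0.01% (detergent screen) or 0.0001% Triton X-100; 5.3 nM AmpC reagent; cpd preinc 15 min RT; nitrocefin (800 uM stock) to start; A480 q20 s × 4 min; Activity was normalised to no-enzyme and no-compound control wells.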
# AmpC detergent: qHTS Inhibitors of AmpC Beta-Lactamase (assay with detergent); P00811; AmpC hydrolysis of nitrocefin, absorbance 480 nm, 0.01% Triton; Potency, µM (doses to about 114 µM), for inactives: top-dose activity change, negative = inhibition, usual class: inhibitors; hit rate 0.041% among 370,000;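 further: 0% = no-compound wells and -100% = no-enzyme wells; nearly all actives have a fitted effect of over 25% in size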
#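 20 mM phosphate pH 7.0 + 0.01% (detergent screen) or 0.0001% Triton X-100; 5.3 nM AmpC reagent; cpd preinc 15 min RT; nitrocefin (800 uM stock) to start; A480 q20 s × 4 min; Activity was normalised to no-enzyme and no-compound control wells.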
# RE007 growth inh: qHTS Assay for Inhibitors of the HIV-1 protein Vpr | S. pombe RE007 Vpr strain, BacTiter-Glo ATP luminescence, 24 h | Potency, µM (series often up to 92.2 µM), without a hit: at the highest dose activity change, negative = less growth, actives largely listed as inhibitors | hit rate 0.21% among 360,000 | AID 651644, 2012; active means well fitted falling curve with a large enough effect; inconclusive means small, poorly fitted or top-dose-only effect; inactive means no such curve, though single readings can be large or run the other way; further: nearly all actives have a fitted effect of over 50% in size
#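 Fission yeast RE007 carrying one integrated HIV-1 vpr copy, seeded at OD 0.01 in PMG+AL medium with 23 nL pinned compound. Grown 24 h at 30 degrees; viability read by BacTiter-Glo luminescence after 5 min.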
# Sm TGR block: qHTS Assay for the Inhibitors of Schistosoma Mansoni Peroxiredoxins; Schistosoma mansoni thioredoxin glutathione reductase (TGR), Q962Y6; purified TGR, DTNB reduction, TNB absorbance 405 nm; Potency, µM (series often up to 114 µM), without a hit: top-dose activity change, negative = inhibition, hits mostly inhibitors; hit rate 3% among 360,000; further: nearly all actives have a fitted effect of over 60% in size
#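 TGR 20 nM + NADPH 100 uM (dispensed conc.), cpd preinc 15 min RT; start with NADPH (500 uM addition) then DTNB (15 mM addition). Kinetic TNB absorbance, 405 nm filter. Four-parameter Hill fit across titration.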
# AMA1-RON2 inh: qHTS for Inhibitors of AMA1-RON; Towards Development of Antimalarial Drug Lead: Primary Screen. AlphaScreen AMA1-biotinylated RON2 peptide binding. Potency, µM (series often up to 58.2 µM), inactives show at the top dose activity change, negative = inhibition, usual class: inhibitors. hit rate 0.2% among 360,000. AID 720542, 2013;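 further: 0% = vehicle wells and -100% = peptide control; nearly all actives have a fitted effect of over 45% in size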
#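 AMA1 (3D7) with his tag at 25 nM final met compounds first, then biotinylated RON2 peptide at 25 nM; detection used donor plus acceptor beads, 10 µg/mL apiece, read by AlphaScreen after 30 min at room temperature.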
# An asterisk follows results filed as active; u = inconclusive; x = no result shown; [ ] = another dose, or the depositor's remark. The list is not random: actives were taken first. Their share in the collection is about 3.2%. Unless noted, the call rests on the fitted dose curve; in most records, active means well fitted curve in the direction sought with a large enough effect; inconclusive means small, poorly fitted or top-dose-only effect, or another doubt; inactive means no such curve, though single readings can be large; an effect the other way counts as inactive or inconclusive. Unless noted, on the % scale 0 is the no-effect control and ±100 the full control effect; potency means the concentration at half of the fitted maximal effect.
SMILES,AmpC inh no detg,AmpC detergent,RE007 growth inh,Sm TGR block,AMA1-RON2 inh
CCc1ccc(C(=O)c2cn(CC(=O)NCCc3ccccc3)c3nc(C)ccc3c2=O)cc1,x,1%,x,-1%,x
Cn1nnnc1SCC(=O)Nc1cccc(S(=O)(=O)N2CCCC2)c1,-12%,-5%,-16%,-29%,-6%
Cc1ccnc(NS(=O)(=O)c2ccc(NC(=O)c3cc(=O)c4ccc(C)c(C)c4o3)cc2)n1,x,18%,x,3%,x
COc1ccc(N(CC(=O)NCCSCc2ccco2)S(=O)(=O)c2ccc(C)cc2)cc1,-13%,-5%,9%,28µM*,5%
COc1ccc(N(Cc2cccs2)C(=O)COc2ccc(C(C)C)cc2)cc1,x,23%,x,3%,x
c1cncc(-c2nnc(-c3cccnc3)nn2)c1,-9%,-14%,22µM*,-2%,2%
COC(=O)c1ccccc1S(=O)(=O)N(Cc1ccco1)Cc1cc2cc(OC)ccc2[nH]c1=O,-23%,2%,3%,7.1µM*,4%
Cc1[nH]c(C(=O)O)c(C)c1C(=O)OC(C)C,-5%,u,20%,u,7%
Cc1c(-c2nnc(SCC(=O)Nc3ccc(Br)cc3)o2)nnn1-c1ccc(F)cc1,x,14%,x,2%,x
COc1ccc(C(C)=O)cc1COc1ccccc1[N+](=O)[O-],-18%,6%,9%,11µM*,-2%
O=C1c2oc3ccccc3c(=O)c2C(c2ccccc2)N1Cc1ccc2c(c1)OCO2 (stereo unspecified),x,2%,x,2%,x
O=C(Nc1ccccc1Cl)NC1CCCCCCC1,35µM*,3%,11%,5%,1%
COc1cc(CC(=O)Nc2ccccc2N2CCOCC2)cc(OC)c1OC,146%,-3%,-3%,-1%,-5%
Cc1cc(C(F)(F)F)n2nc(-c3ccc(Br)cc3)cc2n1,x,8%,x,5%,x
O=C(N/N=C\c1ccc(Sc2ccccn2)o1)c1cccc(F)c1,-49%,-11%,-7%,-3%,16%
c1ccc(-c2nc3nc4ccccc4nc3n2CC2CCCO2)cc1 (stereo unspecified),28%,0%,0%,-35%,-3%
CC(C)C(NC(=O)OCc1ccccc1)C(=O)OCC(=O)NCc1ccco1 (stereo unspecified),-1%,0%,-28%,28µM*,4%
CC1=CC(c2ccc(Cl)cc2)n2nc(NC(=O)CCC(=O)O)nc2N1 (stereo unspecified),-10%,-7%,17%,10µM*,62%
CCOC(=O)c1cccc(NC(=O)CCc2c(C)nn(-c3ccc(N4CCCCC4)nn3)c2C)c1,x,-7%,x,-2%,x
CCc1nnc(SCc2nc(-c3ccccc3F)oc2C)c2cc3sccc3n12,x,4%,x,0%,x
COc1ccc(-c2cc(-c3ccc(O)cc3)nc(N)c2C#N)cc1OC,-6%,2%,-4%,-31%,12%
COC(=O)Cn1c(SCCOc2ccccc2OC)nc2ccccc21,x,14%,x,24%,x
CC1=C(n2nnc3ccccc32)C(c2ccccc2)C(C#N)=C(N)O1 (stereo unspecified),-24%,0%,-1%,35µM*,5%
CCOc1ccccc1N(CC)C(=O)Cn1ncc2c([nH]c3ccccc32)c1=O,x,19%,x,-2%,x
COC(=O)CSc1nc2c(c(-c3ccco3)c1C#N)CCCC2,-44%,u,0%,3.2µM*,-17%
SMILES,AmpC inh no detg,AmpC detergent,RE007 growth inh,Sm TGR block,AMA1-RON2 inh
CSc1ccccc1OCc1cc(C(=O)N(C)Cc2ccc(C)o2)no1,-12%,1%,-20%,7.9µM*,-8%
CC(C)(C)OC(=O)c1c(N)n(Cc2ccco2)c2nc3ccccc3nc12,-7%,u,2%,28µM*,17%
COc1ccc(Nc2nc(Nc3ccc(OC)cc3OC)nc(N3CCOCC3)n2)c(OC)c1,x,-11%,x,-4%,x
O=C(Cn1ncc2c(Cl)cccc21)NCc1cccc(Cl)c1,x,-5%,x,7%,x
CCOC(=O)c1c(-c2ccc(C)o2)csc1N,-30%,2%,-20%,-13%[11.4 µM],0%
COc1ccc(Cl)cc1NC(=O)C1CCN(S(=O)(=O)c2ccc(F)cc2)CC1,x,-5%,x,-1%,x
CC(/C=N/Nc1ccc2nncn2n1)=C\c1ccccc1,-32%,-3%,18%,45µM*,-1%
CN=c1sc2c(n1C)C(=O)c1ccccc1C2=O,x,x,10µM*,x,-19%
CC(C)C(NC(=O)/C(=C\c1ccco1)NC(=O)c1ccco1)C(=O)O (stereo unspecified),-9%,-2%,-3%,u,71%
COc1ccc(N(CC(=O)NCCSCc2ccco2)S(=O)(=O)c2ccccc2)cc1,-10%,8%,7%,u,-9%
O=C1CSC(c2cn(-c3ccccc3)nc2-c2cccs2)N1Cc1ccccc1 (stereo unspecified),-4%,-4%,x,-18%,x
Cc1cc(C)c(NC(=O)CSc2nnc(-c3ccncc3)n2Cc2ccco2)c(Cl)c1,86%,u,7%,22µM*,-2%
COc1ccc(C(=O)N/C(=C\c2ccco2)C(=O)NCc2ccco2)cc1,-22%,0%,-2%,45µM*,9%
Cc1ccc(N2C(=O)C3C4C=CC(CNC(=S)N5CCN(c6cccc(C)c6)C(C)C5)(O4)C3C2=O)cc1 (stereo unspecified),-6%,-2%,2µM*,3.2µM*,15%
NC(=O)Nn1c(CCC(=O)O)ccc1-c1ccc(Br)cc1,-19%,u,-4%,14µM*,-3%
CCCN1C(=O)CC(c2ccco2)Sc2ccccc21 (stereo unspecified),-16%,-14%,-15%,14µM*,-4%
Cc1cc([N+](=O)[O-])c2c(c1C)C1C=CCC1C(c1ccccn1)N2 (stereo unspecified),-20%,u,x,22µM*,x
COc1cc(-c2nc3ccccn3c2/N=C/c2cc(OC)c(O)cc2Cl)ccc1O,-25%,-2%,u,25µM*,-4%
CCOC(=O)C1CCCN(c2c(NCCN3CCCCC3C)c(=O)c2=O)C1 (stereo unspecified),3.5µM*,u,0%,0%,-2%
CCCn1c(CCC(=O)O)ccc1-c1ccc(OC)cc1,x,3%,3%,40µM*,18%
COc1cc(NC(=S)NC2CC2)c(OC)cc1Cl,-10%,-8%,12%,40µM*,-4%
